# Sampled rows, rich in hits. Any-hit rate of the full collection: about 21%.
# NS1 function inh: influenza NS1 inhibition. Potency, µM (series often up to 46.1 µM). 270,000 tested, 0.4% active. AID 2326; calls by dose curve; note: actives are rising curves; nearly all actives have a fitted effect of over 50% in size
#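 Compounds were scored for reversing the slow growth caused by influenza A NS1 in S. cerevisiae, measured by optical density at 600 nm. Assay medium contained 2% galactose at pH 6.0; NS1-free yeast of the same strain were the positive control.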
# Shiga inhibitor: Shiga toxin inhibition; Vero cells, Shiga toxin protein synthesis inhibition reporter; inhibition, % at 38.7 µM; 290,000 tested, 9.2% active; in the data active = inhibition mostly above about 28%, no sharp cut-off; inactive = mostly below about 43%
# Pf growth 48h: P. falciparum growth inhibition at 48 hours (one generation). P. falciparum luciferase growth in erythrocytes, 48 h. Potency, µM (doses to about 28.7 µM), hits mostly inhibitors. 310,000 tested, 5.9% active. AID 504832
#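 Cell-based growth assay: transgenic P. falciparum expressing firefly luciferase, cultured in red cells within RPMI 1640 containing 0.5% w/v Albumax, 24 mM bicarbonate and gentamycin. A drop in luciferase activity indicates inhibition.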
# Cycloheximide cs: counter-screen for Shiga toxin inhibitors: cycloheximide protein synthesis inhibition; cell reporter, cycloheximide protein synthesis inhibition counterscreen; max response, %; 300,000 tested, 12% active; in the data active = max response mostly above about 13%, no sharp cut-off; inactive = mostly below about 14%; note: read at 38.3 µM for the half of the compounds with a filed dose
# SARS PLP yeast: blocks SARS-CoV papain-like protease in a yeast assay; 330,000 tested, 0.19% active; Potency, µM (top dose mostly 32.9 µM), most hits filed as activators; S. cerevisiae expressing SARS-CoV PLpro, growth rescue; AID 485353; calls by dose curve; note: nearly all actives have a fitted effect of over 55% in size
# Pf growth 96h: P. falciparum growth inhibition at 96 hour, primary screen for plastid delayed-death inhibitors. Potency, µM (top dose mostly 28.7 µM), usual class: inhibitors. 320,000 tested, 6.9% active. P. falciparum luciferase reporter growth, 96 h. AID 504834
#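 Plates of compound plus infected erythrocytes (2% hematocrit, 0.05% parasitemia final) incubate 96 hours, 37 C, 5% CO2. Detection reagent added; reduced luminescence from the parasites' luciferase reporter flags inhibition.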
# Numbers stand for hits; n = inactive; u = inconclusive; x = no result given; [ ] = remark or other dose. Unless noted, calls come from the whole dose curve; as a rule, active = well fitted inhibition curve with a large enough effect; inconclusive = small, poorly fitted or top-dose-only effect, or another doubt; inactive = no such curve, though single readings can be large or run the other way.
SMILES,NS1 function inh,Shiga inhibitor,Pf growth 48h,Cycloheximide cs,SARS PLP yeast,Pf growth 96h
CCCC/C=C/[C@H](c1ccccc1)[C@H](CO)Cc1cnc2ccccc2c1,x,n,x,n,x,x
CN(Cc1ccc(Cl)cc1)C(=O)CNC(=O)C12CC3CC(CC(C3)C1)C2,x,x,9.28µM,x,n,10.4µM
Cc1ccc(C(=O)O)cc1NC(=S)NC(=O)c1ccc(COc2ccccc2)cc1,n,n,n,n,n,n
Cc1cccc(S(=O)(=O)c2c(C)cc(C)[nH]c2=O)c1,n,n,n,29.7,n,n
C[C@H](C(=O)O)c1ccc2cc(O)ccc2c1,x,n,x,n,x,x
Cc1cc(/C=C(\C#N)C(=O)Nc2ccccc2)c(C)n1-c1cccnc1,n,62,n,33,n,u
CC(=O)Nc1nonc1NC(=O)CSc1nc2ccccc2o1,n,n,u,n,n,n
Cc1ccc(NC(=O)C2CC(O)CN2C(=O)OCc2ccccc2)cc1C (centres undefined),n,n,u,n,n,u
Cc1nn(Cc2ccccc2)c(Cl)c1C(=O)NCCc1ccc(Cl)cc1,n,n,u,14,n,u
O=C(COc1ccccc1F)Nc1cc(S(=O)(=O)Nc2cccc(Cl)c2)ccc1O,x,x,u,x,n,n
CCOC(=O)C(Oc1ccc2c(-c3ccc(OC)cc3)cc(=O)oc2c1C)c1ccccc1 (centres undefined),n,n,u,n,n,n
CC(Cc1ccccc1)NC(=O)c1ccc(N)cc1 (centres undefined),n,62.1,n,37.3,n,11.7µM
O=c1ncn(-c2cccc(F)c2)c2ncccc12,n,n,n,14,n,x
Cc1cccc(N2CCN(C(=O)c3ccc4c(c3)NC(=O)C(CSCc3cccc(F)c3)N4)CC2)c1C (centres undefined),n,n,u,n,n,u
CC(C)(C)c1nn(-c2ccccc2)c2[nH]c(=O)c(C=O)cc12,n,n,u,n,n,n
CN(C)/C=C(\C#N)C(=O)Nc1ccccc1,x,57,n,32,n,n
CCOC(=O)c1c(NC(=O)C(F)(OC)C(F)(F)F)sc(C(=O)N2CCCCC2)c1C (centres undefined),n,n,11.7µM,n,n,n
CC(=O)c1ccc(N2CCN(C(=S)Nc3ccc(Cl)c(Cl)c3)CC2)cc1,x,n,n,n,n,n
CCCCn1c(O)c(C(CC)=Nc2cccc(C(=O)O)c2)c(=O)[nH]c1=O,n,n,n,n,n,n
CSCC[C@H](NC(=O)OC(C)(C)C)C(=O)NCC1CCC(C(=O)N[C@@H](Cc2ccccc2)C(=O)O)CC1 (some centres undefined),n,n,n,n,n,n
O=C(Cn1cccn1)c1ccccc1,x,n,u,n,n,n
CSc1ccc(/C=C(/NC(=O)c2ccco2)C(=O)N2CCCCCC2)cc1,n,n,n,n,n,n
Cc1nc2ncnn2c(C)c1CCC(=O)NC(C)c1ccc2c(c1)OCCO2 (centres undefined),n,n,n,n,n,x
CCC(C)[C@@H](NC(=O)OC(C)(C)C)c1nnc(S(=O)(=O)Cc2cccc(C)c2)o1 (some centres undefined),n,77.2,n,30.9,n,n
N#C/C(=C\c1ccccc1O)C(=O)Nc1cccnc1,n,57,u,46,n,u
SMILES,NS1 function inh,Shiga inhibitor,Pf growth 48h,Cycloheximide cs,SARS PLP yeast,Pf growth 96h
Cc1nc2ccccc2c(=O)n1Cc1ccco1,n,n,n,n,n,n
CCN(CC)CCn1c(NS(=O)(=O)c2ccc(C)cc2)nc2ccccc21,x,x,n,x,n,10µM
O=C(NNS(=O)(=O)c1ccc(Br)cc1)c1ccncc1,n,n,n,n,n,n
Cc1ccc(NC(=O)C(C)SCC(=O)Nc2ccc(F)cc2)cc1S(=O)(=O)N1CCOCC1 (centres undefined),x,x,u,x,x,n
O=C(O)c1sc2cc(C(F)(F)F)cnc2c1-c1cccs1,x,n,n,n,n,u
O=C(NC(=S)NCCC1=CCCCC1)c1cccnc1,n,40,u,14,n,u
Cc1cc(C(=O)COc2ncnc3sccc23)c(C)n1C,n,133.7,n,31.2,n,n
CCOC(=O)c1sc2nc3c(cc2c1N)COC(C)(CC)C3 (centres undefined),u,n,n,41.3,n,n
CC1CCCCC1NC(=O)CSc1nnnn1C (centres undefined),x,x,n,x,n,n
O=C(O)C[C@H](NC(=O)CP(=O)(O)O)C(=O)O.[NH-][C@@H]1CCCC[C@@H]1[NH-].[Pt],n,x,x,x,x,x
COCCCNC(=S)Nc1ccc(C)cc1[N+](=O)[O-],x,55.0,n[5.75 µM],19.7,n,n
N/C(=N\OC(=O)c1cc(-c2ccccc2)nc2ccccc12)c1ccc(Cl)cc1,n,n,n,n,n,u
COc1cccc(CN2CCN(C(c3ccccc3)c3ccccc3)CC2)c1O,n,n,u,n,n,0.41µM
CCN(CC)C(=O)c1ccc(COc2ccc(Cl)c(C)c2)o1,n,x,n,30,n,u
C=CCn1c(C)cc(C(=O)COC(=O)CNC(=O)c2ccccc2)c1C,n,11.5,n,114.3,n,n
CCc1ccc(NC(=O)CSc2nnc(-c3cnccn3)n2C)cc1,n,n,n,n,n,u
O=S(=O)(c1ccc2c(c1)N(Cc1ccc(Cl)cc1)C1CCCN21)N1CCOCC1 (centres undefined),n,n,u,n,n,8.28µM
COc1ccccc1N1CCc2c(C)nc3c(OC)cccc3c21,n,n,13.1µM,n,n,u
CC(C)CCSc1nc2ccccc2[nH]1,x,102.5,n,52.3,n,n
COc1cccc(N(CC(=O)NC2CCCCC2)C(=O)Cn2nnc(-c3ccc(C)o3)n2)c1,n,n,u,n,n,n
NNC(=O)/C(=C/c1cccs1)NC(=O)c1ccccc1Cl,n,n,n,n,n,n
Cc1ccc(C(=O)NCC(=O)OCC(=O)c2cc(C)n(Cc3ccco3)c2C)cc1,n,n,n,n,n,n
